HCV inh: qHTS Assay for Inhibitors of Hepatitis C Virus (HCV); Huh7.5.1 HCVcc-Cre infection, luciferase reporter, 44 h; Potency, µM (titrated, usually from 41.8 µM), for inactives: at the highest dose activity change, negative = inhibition, hits mostly inhibitors; 340,000 tested, 3.4% active; AID 651820, 2012
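Cells (1,000/well) were plated 4 h before compound, then infected with HCVcc-Cre virus (~0.5 moi). After 44 h further culture, infection was read as luciferase luminescence following a 15 min substrate incubation at room temperature.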
Pf growth 96h: Primary qHTS for delayed death inhibitors of the malarial parasite plastid, 96 hour incubation. P. falciparum luciferase reporter growth, 96 h. AID 504834, 2011. Potency, µM (doses to about 28.7 µM), without a hit: at the highest dose activity change, negative = inhibition, actives largely listed as inhibitors. 320,000 tested, 6.9% active
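Erythrocytes infected with luciferase-expressing P. falciparum were dispensed at 2% hematocrit and 0.05% parasitemia (final), then incubated with compounds 96 hours at 37 C in 5% CO2. Luminescence after detection reagent addition reported growth.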
AMA1-RON2 inh: qHTS for Inhibitors of AMA1-RON; Towards Development of Antimalarial Drug Lead: Primary Screen. AID 720542, 2013. Plasmodium falciparum AMA1 (3D7) - RON2 peptide interaction. AlphaScreen AMA1-biotinylated RON2 peptide binding. Potency, µM (series often up to 58.2 µM), for inactives: at the top dose activity change, negative = inhibition, actives largely listed as inhibitors. 360,000 tested, 0.2% active;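 also: 0% = vehicle wells and -100% = peptide control; nearly all actives have a fitted effect of over 45% in size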
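AMA1 (3D7) with his tag at 25 nM final met compounds first, then biotinylated RON2 peptide at 25 nM; detection used donor plus acceptor beads, 10 µg/mL apiece, read by AlphaScreen after 30 min at room temperature.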
Pf growth 48h: Primary qHTS for delayed death inhibitors of the malarial parasite plastid, 48 hour incubation; Potency, µM (top dose mostly 28.7 µM), without a hit: at the highest dose activity change, negative = inhibition, usual class: inhibitors; AID 504832, 2011; 310,000 tested, 5.9% active; P. falciparum luciferase growth in erythrocytes, 48 h
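Read-out is firefly luciferase luminescence from an integrated reporter in P. falciparum, so falling signal marks reduced parasite growth. Infected erythrocytes were at 2% hematocrit and 0.1% parasitemia (final) in Albumax-supplemented RPMI 1640.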
Starred values were filed as active, the others as inactive; u = inconclusive; x = no result given; [ ] = another dose, or the depositor's remark. The list is not random: actives were taken first. Their share in the collection is about 11%. Calls follow the shape of the dose curve; as a rule, active = well fitted curve in the direction sought with a large enough effect; inconclusive = small, poorly fitted or top-dose-only effect, or another doubt; inactive = no such curve, though single readings can be large; an effect the other way counts as inactive or inconclusive. Unless noted, % is scaled to controls: 0 for no effect and ±100 for the full control effect; potency is read from the fitted curve at half-maximal effect.

SMILES	HCV inh	Pf growth 96h	AMA1-RON2 inh	Pf growth 48h
CCSc1cc(C)nc2c(-c3ccccc3)cnn12	10µM*	120.6%	-1.7%	406.3%
COc1ccc(C[C@@H]2CN3C(=NC[C@@H]3C)N2C[C@H](C)NC(=O)CCC2CCCCC2)cc1	-1.5%	u	-3.6%	u
C#CCOCCOCCOCCNc1nc(N2CCN(C(=O)[C@H](Cc3ccc(O)cc3)n3cc([C@@H](N)C(C)CC)nn3)CC2)nc(N2CCN(C(=O)[C@H](Cc3cc4ccccc4[nH]3)n3cc([C@@H](N)CC(C)C)nn3)CC2)n1 (stereo partly specified)	-9.6%	u	-28.8%	2.94µM*
Cc1ccnn1CC(=O)N/N=C/c1cccs1	26.9%	31.6%	14.6%	19.6%
CCC(=O)Nc1ccc(NC(=O)/C=C/c2ccc(Cl)cc2)cc1	10.8%	9.28µM*	-2.7%	12.8%
COc1ccccc1CN1CC(C(=O)NCCCCc2ccccn2)CCC1=O (stereo unspecified)	x	x	15.2%	x
O=[N+]([O-])c1ccccc1S(=O)(=O)Nc1cccnc1	0.1%	0.0%	1.9%	182.0%
Cc1c(C)n(Cc2ccc(F)cc2)c2ccc(C(=O)NCCCN3CCOCC3)cc12	u	33.3%	-22.9%	9.28µM*
CCOC(=O)CNC(=O)CSc1nnc(-c2ccco2)n1Cc1ccco1	-0.5%	8.28µM*	-2.8%	38.9%
CCOC(=O)CN1C(=O)C(=O)N(Cc2ccccc2F)C1=O	10.9%	-9.8%	-9.1%	-0.7%
CC(C)[C@@H]1NC(=O)c2cc([N+](=O)[O-])cc(F)c2NCCC[C@@H](C(N)=O)NC(=O)[C@H](CO)NC1=O	-8.0%[8.37 µM]	9.28µM*	x	24.5%
CCC1=Nc2cc(C(=O)NCCN3CCOCC3)ccc2Sc2ccc(Br)cc21	-17.9%	0.0%	-8.6%	u
Cc1cc(C)c[n+](CC(=O)c2ccc(C)c([N+](=O)[O-])c2)c1	1.1%	u	0.0%	23.5%
Cc1cc(NCCN2CCCCC2)n2c(nc3ccccc32)c1C#N	7.08µM*	x	x	u
Cc1ccc(NC2=C(NC(=O)c3ccccc3)C(=O)c3ccccc3C2=O)cc1Cl	u	u	u	0.294µM*
CCO[C@@H]1OC(C(=O)N2CCN(C)CC2)=C[C@H](C2CCCCC2)[C@H]1CCCO	2.8%	-20.3%	19.5%	-2.1%
COc1ccc(Cl)cc1NC(=O)CN(C)C(C)C(=O)NCC1CCCCC1 (stereo unspecified)	-23.7%	u	15.5%	-18.2%
COC(=O)C(C)Sc1nnc(Cc2cc(=O)[nH]c(=O)[nH]2)n1-c1ccc(OC)cc1 (stereo unspecified)	13.0%	0.828µM*	-4.5%	x
CCOC(=O)CSC1=Nc2ccccc2C2=NC(CC(=O)NCc3ccc(OC)cc3)C(=O)N12 (stereo unspecified)	0.9%	x	-11.3%	6.57µM*
CC1C(=O)N(Cc2cn(CCC3OCCCO3)nn2)CCS(=O)(=O)N1Cc1ccc(-c2ccc(Cl)c(Cl)c2)cc1 (stereo unspecified)	x	x	-4.9%	x
Cn1c(CSCc2ccccc2Cl)nnc1SCC(=O)Nc1nccs1	-12.3%	11.7µM*	4.8%	u
CCCC(=O)N1CCCC(c2cc(C(=O)NCc3ccc(F)cc3)no2)C1 (stereo unspecified)	x	x	-4.7%	x
COc1ccccc1C(CCN(Cc1cccs1)C(C)=O)c1ccco1 (stereo unspecified)	-14.1%	13.1µM*	-23.0%	7.38µM*
O=c1c(Cl)c(NCCCO)cnn1-c1nc2ccccc2[nH]1	10µM*	462.5%	9.5%	348.3%
Cc1ccc(S(=O)(=O)NCc2ccc(C(=O)N3CCN(c4ccc([N+](=O)[O-])cc4)CC3)cc2)cc1	3.98µM*	-6.0%	-8.0%	u
SMILES	HCV inh	Pf growth 96h	AMA1-RON2 inh	Pf growth 48h
CCOCCn1c(C(C)O)nc2ccccc21 (stereo unspecified)	-11.9%	3.7µM*	0.0%	25.1%
CCOC(=O)c1c(SC)[nH]c2c(Cl)cccc2c1=O	3.9%	38.4%	-2.7%	8.6%
COc1ccc(CC(=O)Nc2cc(F)ccc2F)cc1S(=O)(=O)N1CCOCC1	x	x	-1.7%	x
O=C(COc1ccccc1C(=O)c1cnn(-c2ccccc2)c1)Nc1ccc2ccccc2c1	12.6µM*	-10.1%	-13.3%	34.9%
Nc1nc(-c2cc(O)ccc2[N+](=O)[O-])cc(-c2ccccc2)c1[N+](=O)[O-]	u	1.7%	-1.4%	8.1%
CC1CCCCN1CCCNC(=O)CN1C(=O)c2cccnc2Oc2ccccc21 (stereo unspecified)	-9.6%	u	3.3%	-6.2%
CCOC(=O)[C@H]1[C@H]2COc3ccc(OC)cc3[C@@H]2N2C(=O)c3cc(C)ccc3NC(=O)[C@@]12C	-17.4%	u	-3.7%	u
C[n+]1ccc(/C=C/c2c[nH]c3ccc(F)cc23)cc1	1µM*	u	5.5%	0.37µM*
CC1(c2nnnn2Cc2ccccc2)CCC(=O)N1CCOc1ccccc1 (stereo unspecified)	x	x	-20.0%	x
CCCCN1C(=O)NC2NC(=O)NC21 (stereo unspecified)	22.5%	-20.7%	3.55µM*	30.6%
CC(=O)c1sc(N/N=C\c2c(O)ccc3ccccc23)nc1C	u	x	62.8%	x
CCOc1ccc(N(CC(=O)NCc2ccc(F)cc2)C(=O)CCC(=O)Nc2nccs2)cc1	5.2%	u	-12.4%	u
CCc1cc(SC#N)cc(C)c1NC(=O)CCl	u	u	-7.6%	13.1µM*
CC12CCC(=O)N1C(C(=O)Nc1cccc(S(=O)(=O)N3CCCCCC3)c1)CS2 (stereo unspecified)	u	13.1µM*	-12.6%	-13.4%
CCOc1ccc(-c2nnc(SCC(=O)NC3CC3)o2)cc1	2.5%	u	4.7%	u
O=C(CCl)N1N=C(c2ccco2)CC1c1ccco1 (stereo unspecified)	11.2µM*	13.1µM*	-24.1%	13.1µM*
CCOC(=O)c1ccc(NC(=O)COC(=O)c2cccc(Oc3ccccc3)c2)cc1	-27.8%	-9.4%	11.5%	-12.0%

Bioassay records from PubChem BioAssay.
